# In PubChem BioAssay (NCATS):
# Several values for one entry are separate records, joined by “and”; a condition that tells them apart may be missing. Equal values may be shown once. Records with an inconclusive call do not appear. A call without a number means that no potency is given here. Unmarked numbers belong to inactive results. Activity calls are given as the source filed them. Unless noted, calls come from the whole dose curve; as a rule, active = well fitted curve in the direction sought with a large enough effect; inconclusive = small, poorly fitted or top-dose-only effect, or another doubt; inactive = no such curve, though single readings can be large; an effect the other way counts as inactive or inconclusive.
# Key:
# [1] = target: Calcium and integrin-binding protein 1 (Homo sapiens) (UniProt Q99828); test: Validation qHTS for Identification of Calcium Integrin Binding protein 1 (CIB1) Competitor (AID 1508618)
# Chain of Calcium and integrin-binding protein 1 (Homo sapiens) (Q99828 whole entry, looked up): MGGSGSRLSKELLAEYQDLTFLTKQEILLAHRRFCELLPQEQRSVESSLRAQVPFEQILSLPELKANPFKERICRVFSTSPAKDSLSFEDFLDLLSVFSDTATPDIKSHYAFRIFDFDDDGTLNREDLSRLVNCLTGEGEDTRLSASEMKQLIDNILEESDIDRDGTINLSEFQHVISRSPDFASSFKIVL
# Procedure, shortened: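 CIB1-GST (1 uM final) in 5 mM HEPES pH 7.4, 125 mM NaCl, 5 mM CaCl2, 0.01% Tween20 was preincubated 15 min at room temperature with compound (up to 114 uM), then FITC-alphaIIb peptide (100 nM) added for 15 min; fluorescence polarization read.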
# [2] = Primary qHTS for small molecule stabilizers of the endoplasmic reticulum resident proteome: Secreted ER Calcium Modulated Protein (SERCaMP) assay (AID 1508630)
# Procedure, shortened: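 GLuc-SERCaMP-expressing SH-SY5Y cells, pretreated 16 h with compound, are challenged with thapsigargin to empty ER calcium stores; after 4 h, coelenterazine is added directly to the medium and luminescence is imaged.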
# [3] = Counterscreen qHTS for small molecule stabilizers of the endoplasmic reticulum resident proteome: GLuc-NoTag assay (AID 1508627); note: potency is the fitted concentration of half-maximal effect
# Procedure, shortened: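 Luminescence of Gaussia luciferase secreted into the medium (coelenterazine, 0.07x final, unlysed cells) was the read-out. Human SH-SY5Y neuroblastoma cells constitutively secreting untagged GLuc received compound for 19 h, then 100 nM thapsigargin for 4 h.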
# [4] = target: Calcium and integrin-binding protein 1 (Homo sapiens) (UniProt Q99828); test: Primary qHTS for Identification of Calcium Integrin Binding Protein 1 (CIB1) Competitor (AID 1508620);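 note: GST tagged CIB1 binding a fluorescein labelled alphaIIb integrin peptide tracer; top concentration of the series differs between compounds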
# Procedure, shortened: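 CIB1-GST (1 uM final) and compound incubated 15 min at room temperature before adding FITC-alphaIIb peptide tracer (100 nM final). Competition for binding read by fluorescence polarization (ex 480, em 540) after another 15 min at room temperature.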
# [5] = target: Cytochrome P450 2D6 (Homo sapiens) (UniProt P10635); test: Cytochrome P450 family 2 subfamily D member 6 (CYP2D6) small molecule antagonists: luciferase biochemical (cell-free) qHTS assay (AID 1645840; active = well fitted curve in the direction sought with a large enough effect in the repeat runs; an effect the other way counts as inactive or inconclusive; note: potency is the fitted concentration of half-maximal effect; nearly all actives have a fitted effect of over 55% in size)
# Chain of Cytochrome P450 2D6 (Homo sapiens) (P10635 whole entry, looked up): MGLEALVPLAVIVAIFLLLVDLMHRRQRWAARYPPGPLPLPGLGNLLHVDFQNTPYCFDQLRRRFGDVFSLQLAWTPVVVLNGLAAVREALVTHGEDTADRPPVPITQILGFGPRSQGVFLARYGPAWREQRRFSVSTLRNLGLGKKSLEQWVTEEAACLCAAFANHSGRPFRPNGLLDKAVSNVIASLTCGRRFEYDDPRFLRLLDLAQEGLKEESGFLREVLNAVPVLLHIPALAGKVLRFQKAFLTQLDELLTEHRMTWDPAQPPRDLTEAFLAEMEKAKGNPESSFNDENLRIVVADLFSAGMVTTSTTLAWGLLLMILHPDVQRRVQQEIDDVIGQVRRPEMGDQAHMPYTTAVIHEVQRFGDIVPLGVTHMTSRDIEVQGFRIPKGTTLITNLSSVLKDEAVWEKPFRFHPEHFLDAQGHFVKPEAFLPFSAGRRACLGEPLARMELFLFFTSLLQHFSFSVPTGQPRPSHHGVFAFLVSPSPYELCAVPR
# Procedure, shortened: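 P450-Glo luminescent screen: recombinant CYP2D6 enzyme–proluciferin substrate mix preincubated with compound 10 min at room temperature, then NADPH regeneration added for 1 h at room temperature. Detection reagent added for 20 min; luciferin light read as relative luminescence units.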
# [6] = target: Cytochrome P450 2C9 (Homo sapiens) (UniProt P11712); test: Cytochrome P450 family 2 subfamily C member 9 (CYP2C9) small molecule antagonists: luciferase biochemical (cell-free) qHTS assay (AID 1645842; active = well fitted curve in the direction sought with a large enough effect in the repeat runs; an effect the other way counts as inactive or inconclusive; note: nearly all actives have a fitted effect of over 55% in size; note: potency is the fitted concentration of half-maximal effect)
# Chain of Cytochrome P450 2C9 (Homo sapiens) (P11712 whole entry, looked up): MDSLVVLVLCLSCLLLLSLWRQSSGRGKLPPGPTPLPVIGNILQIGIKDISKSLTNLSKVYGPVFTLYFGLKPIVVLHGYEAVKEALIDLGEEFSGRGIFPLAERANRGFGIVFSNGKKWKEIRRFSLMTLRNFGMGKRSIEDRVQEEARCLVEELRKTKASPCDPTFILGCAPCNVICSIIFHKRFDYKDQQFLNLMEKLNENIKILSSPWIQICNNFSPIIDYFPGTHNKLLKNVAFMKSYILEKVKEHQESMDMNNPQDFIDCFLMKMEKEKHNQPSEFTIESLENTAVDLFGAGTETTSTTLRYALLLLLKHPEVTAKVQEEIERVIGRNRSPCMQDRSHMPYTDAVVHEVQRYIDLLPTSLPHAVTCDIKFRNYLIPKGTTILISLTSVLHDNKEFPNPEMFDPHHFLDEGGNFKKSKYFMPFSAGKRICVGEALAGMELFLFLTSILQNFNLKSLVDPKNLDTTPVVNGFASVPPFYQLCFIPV
# Procedure, shortened: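 Luminescence, after 20 min with luciferin detection reagent, reflected CYP2C9 turnover during a 1 h NADPH-driven reaction at 37C. Enzyme-substrate mix contained 0.4% bovine serum albumin and was preincubated with compound 10 min at room temperature.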
# [7] = Cell Viability qHTS for small molecule stabilizers of the endoplasmic reticulum resident proteome (AID 1508629); settings: cell viability counter-screen, 100 nM thapsigargin for final 4 h;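 note: compound exposure about 46 h in total before the viability read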; note: potency is the fitted concentration of half-maximal effect;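 for max response: human SH-SY5Y neuroblastoma cells carrying the GLuc-SERCaMP reporter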
# [8] = A High-Content qHTS Against Drug Library for the Identification of Small Molecules that Inhibit DYT1 Early Onset Primary Dystonia-Associated Cell Pathology (AID 1645839; calls by dose curve; note: series mostly up to about 46 µM)
# Procedure, shortened: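 In this high-content image screen, delE TorsinA mislocalization in inducible Flp-In 293 cells is scored as %pathology, with cell count serving as the counterscreen. Compound exposure lasts 48 h under tetracycline induction in reduced-serum medium.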
compound,measurement,setting,value
C[C@@H]1O[C@H](C[N+](C)(C)C)C[C@H]1O,outcome,[1],inactive
same,Potency,[2],inactive
C=CCN1CC[C@]23CCCCC2[C@H]1Cc1ccc(O)cc13 (stereo not given in full),outcome,[1],inactive
same,Potency,[3],inactive
CC[C@@]1(O)C(=O)OCc2c1cc1n(c2=O)Cc2cc3ccccc3nc2-1,outcome,[1],inactive
same,outcome,[4],inactive
same,Potency,[2],inactive
O=C(N[C@H]1CN2CCC1CC2)c1ccc(Cl)cc1,outcome,[1],inactive
same,outcome,[4],inactive
same,Potency,[2],inactive
CC1=NN=C(c2ccc(N)cc2)c2cc3c(cc2C1)OCO3,outcome,[1],inactive
same,outcome,[4],inactive
same,Potency,[5],19 µM (active)
same,Potency,[6],7.56 µM (active)
CNCCc1ccc(O)c(O)c1,outcome,[1],inactive
same,Potency,[3],11.2 µM (active)
same,max response,[7],11.4%
NCc1cc(=O)[nH]o1,outcome,[1],inactive
same,Potency,[3],inactive
C[N+](C)(C)CC(=O)O,outcome,[1],inactive
CC(=O)NCCc1c[nH]c2ccccc12,outcome,[1],inactive
same,outcome,[4],inactive
same,Potency,[2],inactive
CN1C2CCC1CC(OC(=O)c1cc(Cl)cc(Cl)c1)C2 (stereo not given),outcome,[1],inactive
NC(=O)CN1CC(O)CC1=O (stereo not given),outcome,[1],inactive
C[N+]1(C)C2CCC1CC(OC(=O)C(CO)c1ccccc1)C2 (stereo not given),outcome,[1],inactive
O=C(O)[C@@H]1CCN1,outcome,[1],inactive
same,Potency,[2],inactive
S=C(NC1CCCCC1)N1CCC(c2cnc[nH]2)CC1,outcome,[1],inactive
same,outcome,[4],inactive
same,Potency,[2],inactive
NC(CCP(=O)(O)O)C(=O)O (stereo not given),outcome,[1],inactive
same,Potency,[2],inactive
CNCCc1c[nH]c2ccc(O)cc12,outcome,[1],inactive
C[C@]12N[C@H](Cc3ccccc31)c1ccccc12,outcome,[1],inactive
same,Potency,[2],inactive
CCCN1CCC[C@H](c2cccc(O)c2)C1,outcome,[1],inactive
NC1CC1c1ccccc1 (stereo not given),outcome,[1],inactive
same,outcome,[4],inactive
same,Potency,[2],inactive
NCCc1c[nH]c2ccc(O)cc12,outcome,[1],inactive
CC(Cc1ccc(O)cc1)NCC(O)c1cc(O)cc(O)c1 (stereo not given),outcome,[1],inactive
same,outcome,[4],inactive
same,Potency,[2],inactive
same,Potency,[8],inactive
same,Potency,[5],11 µM (active)
same,Potency,[6],inactive
Cc1nccc2c1[nH]c1ccccc12,outcome,[1],inactive
NC(=NCCC[C@H](N)C(=O)O)N[N+](=O)[O-],outcome,[1],inactive
same,Potency,[2],inactive
O=C(O)CC[N+](=O)[O-],outcome,[1],inactive
NCCc1c[nH]c2ccccc12,outcome,[1],inactive
same,Potency,[2],inactive
NC1CCc2cc(O)c(O)cc2C1 (stereo not given),outcome,[1],inactive
same,Potency,[3],inactive
same,max response,[7],25.8%
CC[C@@H](C(N)=O)N1CCCC1=O,outcome,[1],inactive
same,outcome,[4],inactive
Cn1cnc(CCN)c1,outcome,[1],inactive
C#CCOC(=O)C1=CCCN(C)C1,outcome,[1],inactive
c1ccc2sc(C3(N4CCCCC4)CCCCC3)cc2c1,outcome,[1],inactive
same,Potency,[2],inactive
CC(=O)[C@H]1CCC2C3CC[C@H]4C[C@H](O)CC[C@]4(C)C3CC[C@@]21C (stereo not given in full),outcome,[1],inactive
same,Potency,[2],inactive
CCCN(CCC)C1CCc2ccc(O)cc2C1 (stereo not given),outcome,[1],inactive
same,Potency,[2],inactive
NC(N)=NOCCC(N)C(=O)O (stereo not given),outcome,[1],inactive
same,Potency,[2],inactive
Oc1ccc2c3c1O[C@H]1c4[nH]c5c(c4C[C@@]4(O)[C@@H](C2)N(CC2CC2)CC[C@]314)C[C@@]1(O)[C@H]2Cc3ccc(O)c4c3[C@@]1(CCN2CC1CC1)[C@H]5O4,outcome,[1],inactive
same,outcome,[4],inactive
same,Potency,[2],inactive
C[C@@H](N)Cc1cnc[nH]1,outcome,[1],inactive
CS(=N)(=O)CC[C@H](N)C(=O)O (stereo not given in full),outcome,[1],inactive
c1ccc(CCCN2CCN(CCOC(c3ccccc3)c3ccccc3)CC2)cc1,outcome,[1],inactive
same,outcome,[4],inactive
C/C=C(/C)C(=O)O[C@H]1C(C)=C2[C@H]([C@@H]1OC(=O)CCCCCCC)[C@@](C)(OC(C)=O)C[C@H](OC(=O)CCC)[C@@]1(O)[C@H]2OC(=O)[C@@]1(C)O,outcome,[1],inactive
same,outcome,[4],inactive
same,Potency,[3],inactive
same,Potency,[7],251 nM (active) and 224 nM (active)
same,Potency,[2],inactive
